# Test results: PubChem BioAssay (Tox21)
# Where “and” joins values, the source holds several entries; their conditions need not be identical. Equal entries are not always repeated. Results filed as inconclusive are left out. A call without a number means that no potency is given here. Calls of active or inactive are those of the source. Calls follow the shape of the dose curve; as a rule, active = well fitted cell-killing curve with a large enough effect in the repeat runs; inconclusive = weak or mixed curves, or effect the other way; inactive = no such curve, though single readings can be large or run the other way.
# Assay: qHTS assay to identify small molecule antagonists of the vitamin D receptor (VDR) signaling pathway - cell viability counter screen (AID 743225); also: nearly all actives have a fitted effect of over 50% in size
# Details: VDR-bla HEK293T viability, CellTiter-Glo luminescence, 16 h; series mostly up to 61 µM
# Source text: U.S. Tox21 Program National Center for Advancing Translational Sciences [NCATS] NIH Chemical Genomics Center [NCGC] U.S. Environmental Protection Agency [EPA] National Institutes of Environmental Health Sciences [NIEHS] National Toxicology Program [NTP] U.S. Food and Drug Administration [FDA] Tox21 Assay Overview: The vitamin D receptor (VDR), a member of nuclear hormone receptor superfamily, plays a critical role in calcium homeostasis and bone metabolism. It is also involved in cell differentiation and growth, and thrombogenicity. To identify the compounds that inhibit VDR signaling, the VDR-UAS-bla HEK 293T cell line (Invitrogen, Carlsbad, CA, USA) containing a beta-lactamase reporter gene under the control of an upstream activator sequence (UAS) was used to screen the Tox21 10K compound library. The cytotoxicity of the Tox21 compound library against the VDR-bla cell line was tested in parallel by measuring the cell viability using CellTiter-Glo assay (Promega, Madison, WI) in the same wells.
# Tox21 Assay Protocol Summary: VDR-bla cells were dispensed at 2,000 cells/5 uL of assay medium per well into black wall/clear-bottom 1536-well plates using a Multidrop Combi (Thermo Fisher Scientific, Waltham, MA) dispenser. After the assay plates were incubated at a 37C and 5% CO2 for 4 h, 23 nL of compounds dissolved in DMSO, positive controls or DMSO only was transferred to the assay plate by a Pintool station (Kalypsys, San Diego, CA), followed by addition of 1 uL of 1-alpha, 25-Dihydroxy Vitamin D3 (3 nM, final concentration in the wells) using a Bioraptr Flying Reagent Dispenser (FRD) workstation (Beckman Coulter, Indianapolis, IN). The plates were incubated at 37C and 5% CO2 for 16 h, and then 1 uL of LiveBLAzerTM B/G FRET substrate was added using a Bioraptr FRD. The plates were incubated at room temperature for 2 h and fluorescence intensity was measured by an Envision plate reader (PerkinElmer, Shelton, CT). For cell viability readout that measures cytotoxicity, 3 ul/well of CellTiter-Glo reagent was added into the assay plates using a Bioraptr FRD. After 30 min incubation at room temperature, the luminescence intensity in the plates was measured using a ViewLux plate reader (PerkinElmer).
# Potency is read from the fitted curve at half-maximal effect.
row,Structure (SMILES),Potency
1,CC12CCC(CC1)C(C)(C)O2,inactive
2,O=CC(=O)c1ccccc1,inactive
3,C=CCc1ccc(O)c(OC)c1,inactive
4,CCOC(N)=O,inactive
5,O=C1O[C@H]([C@@H](O)CO)C(O)=C1O,inactive
6,NC(=O)n1c(O)c(C(=O)c2cccs2)c2cc(Cl)ccc21,inactive
7,CC1(C)S[C@@H]2[C@H](NC(=O)[C@H](N)c3ccccc3)C(=O)N2[C@H]1C(=O)O,inactive
8,O=S1(=O)OC(c2ccc(O)cc2)(c2ccc(O)cc2)c2ccccc21,inactive
9,CC(=O)CC(c1ccccc1)c1c(O)c2ccccc2oc1=O (stereo not given),inactive
10,CCCCCCc1ccc(O)cc1O,49 µM (active)
11,CN(C)CCOC(c1ccccc1)c1ccccc1,inactive
12,CN1CCC[C@H]1c1cccnc1,inactive
13,CCCCCCCCCCCC[N+](C)(C)Cc1ccccc1,19.1 µM (active) and 15 µM (active) and 21.3 µM (active)
14,Nc1ccc(S(N)(=O)=O)cc1,inactive
15,COc1ccc2c(c1)c(CC(=O)O)c(C)n2C(=O)c1ccc(Cl)cc1,inactive
16,Cc1ccc(S(=O)(=O)O)cc1,inactive
17,CC(=O)C(=O)O,inactive
18,CCCCCCCCCCCCCCCC[N+](C)(C)Cc1ccccc1,45 µM (active) and 17.7 µM (active) and 21.3 µM (active)
19,F[B-](F)(F)F,inactive
20,Cc1ncc([N+](=O)[O-])n1C,inactive

row,Structure (SMILES),Potency
1,C[C@](N)(Cc1ccc(O)c(O)c1)C(=O)O,inactive
2,Cc1cn([C@H]2C=C[C@@H](CO)O2)c(=O)[nH]c1=O,inactive
3,CCCCCCCC(=O)OCC(COC(=O)CCCCCCC)OC(=O)CCCCCCC,inactive
4,Cc1c(C(=O)O)c(O)cc2c1C(=O)c1c(O)c([C@@H]3O[C@H](CO)[C@@H](O)[C@H](O)[C@H]3O)c(O)c(O)c1C2=O,inactive
5,CC(C)C(=O)Nc1ccc([N+](=O)[O-])c(C(F)(F)F)c1,inactive
6,Nc1ccc2c(c1)CN1C(=O)c3ccccc3C1=N2,inactive
7,CC(=O)CCC(=O)O,inactive
8,O=c1[nH]cnc2c1ncn2[C@H]1CC[C@@H](CO)O1,inactive
9,Nc1c2c(nc3ccccc13)CCCC2,inactive
10,CN(C)CCOC(C)(c1ccccc1)c1ccccn1 (stereo not given),inactive
11,CN(C)C(=O)Nc1ccc(Cl)c(Cl)c1,inactive
12,CN(N=O)C(=O)N[C@@H]1[C@@H](O)[C@H](O)[C@@H](CO)O[C@@H]1O,inactive
13,CN(C)C(=S)SC(=S)N(C)C,inactive
14,CNNCc1ccc(C(=O)NC(C)C)cc1,inactive
15,Cc1cc(C)nc(NS(=O)(=O)c2ccc(N)cc2)n1,inactive
16,CN1CCc2cccc3c2[C@H]1Cc1ccc(O)c(O)c1-3,49.5 µM (active) and 11.5 µM (active)
17,O=C1OC2(c3ccccc31)c1cc(Br)c(O)c(Br)c1Oc1c2cc(Br)c(O)c1Br,inactive
18,CN[C@H]1CC[C@@H](c2ccc(Cl)c(Cl)c2)c2ccccc21,23.9 µM (active)
19,CC(O)(P(=O)(O)O)P(=O)(O)O,inactive
20,CCCCNC(=O)NS(=O)(=O)c1ccc(C)cc1,inactive
